Measurements taken from PubChem BioAssay (NCI).
This is part of a sample that, as a whole, favours compounds with a hit. Of some 83,000 tested, about 20% had one in any assay.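 48-hour exposure, single concentration, 96-well plates; percent growth endpoint where 0 means no net growth. Active: below 10.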 The source made the active and inactive calls.

Legend:
Experiment in all cases: NCI-60 one-dose screen, 48 h (100 = growth as untreated, 0 = no growth, -100 = all killed)
Details in all cases: 10 µM unless noted
[1] = system: SK-MEL-2 melanoma
[2] = system: EKVX NSCLC
[3] = system: SN12C renal
[4] = system: UO-31 renal
[5] = system: TK-10 renal
[6] = system: ACHN renal
[7] = system: CAKI-1 renal
[8] = system: A498 renal
[9] = system: CCRF-CEM leukemia
[10] = system: SR leukemia
[11] = system: RPMI-8226 leukemia
[12] = system: OVCAR-8 ovarian
[13] = system: OVCAR-5 ovarian
[14] = system: OVCAR-4 ovarian
[15] = system: SK-OV-3 ovarian
[16] = system: IGROV1 ovarian
[17] = system: OVCAR-3 ovarian
[18] = system: HS 578T breast
[19] = system: NCI/ADR-RES ovarian

Measured: growth

Nc1cc2c3c(cccc3c1)C(=O)N(CCN1CCCC1)C2=O
active: [6] 4.18% | [7] 7.81% | [8] 0.673% | [10] -6.11% | [11] 7.72% | [16] 8.96%
inactive: [1] 60.2% | [2] 73% | [3] 31.9% | [4] 13.5% | [5] 105% | [9] 28.7% | [12] 34.4% | [13] 65.6% | [14] 49.2% | [15] 36.9% | [17] 49.9% | [18] 35.2% | [19] 35.1%

O=C(Nc1cccc(Cl)c1)c1cc(N=Nc2ccc([N+](=O)[O-])cc2Cl)ccc1O
active: [1] -26.6% | [11] 3.54%
inactive: [2] 70.2% | [3] 82.1% | [4] 38.7% | [5] 136% | [6] 82.4% | [7] 100% | [8] 69.5% | [9] 21.3% | [10] 20.7% | [12] 15.6% | [13] 112% | [14] 59.9% | [15] 93.1% | [16] 22.9% | [17] 85% | [18] 54% | [19] 67.6%

Cc1cc(NCc2cc(Nc3ccnc4cc(Cl)ccc34)ccc2F)nc(Cl)n1
inactive: [1] 54.6% | [2] 39.4% | [3] 37.2% | [4] 30% | [5] 38.1% | [6] 46.6% | [7] 56.5% | [8] 41.3% | [9] 42.8% | [10] 12% | [11] 29.6% | [12] 35.9% | [13] 74.2% | [14] 34% | [15] 70.2% | [16] 57% | [17] 57.2% | [18] 57.7% | [19] 35.7%

O=c1ssc(Cl)c1-c1ccccc1
inactive: [1] 155% | [2] 94.9% | [3] 93.9% | [4] 74.6% | [5] 126% | [6] 104% | [7] 90.5% | [8] 108% | [9] 98.1% | [10] 124% | [11] 111% | [12] 89.4% | [13] 88.7% | [14] 98.4% | [15] 118% | [16] 83.7% | [17] 126% | [18] 104% | [19] 95.9%

N[C@@H](CCCCNCC(=O)O)C(=O)O
inactive: [1] 115% | [2] 96.9% | [3] 101% | [4] 91% | [5] 98.1% | [6] 96.8% | [7] 96.9% | [8] 85.4% | [9] 109% | [10] 99.3% | [11] 116% | [12] 105% | [13] 102% | [14] 101% | [15] 103% | [16] 108% | [17] 114% | [18] 98.2% | [19] 101%

CCC(CO)Nc1nc2ccc(Cl)cc2c2ccccc12 (centres undefined)
active: [8] -19%
inactive: [1] 84.1% | [2] 47.9% | [3] 71.1% | [4] 39.5% | [5] 54.3% | [6] 73.9% | [7] 40.9% | [9] 56.5% | [10] 26.9% | [11] 66.6% | [12] 75.1% | [13] 66.9% | [14] 71.3% | [15] 70.7% | [16] 58.1% | [17] 62.8% | [18] 29.5% | [19] 62.4%

Cc1cc(NCc2cc(Nc3ccnc4cc(Cl)ccc34)ccc2F)nc(N2CCSCC2)n1
inactive: [1] 47.6% | [2] 58.7% | [3] 34.9% | [7] 60.9% | [8] 45% | [12] 19.2% | [13] 78.7% | [14] 14.4% | [15] 10.3% | [16] 40.6% | [19] 15.7%
active: [4] -10.2% | [5] -58.3% | [6] -81.4% | [9] -10.4% | [10] -11.7% | [11] -9.52% | [17] -32.6% | [18] -1.47%

COC(=O)[C@]12CC[C@@H](C)[C@H](C)[C@@H]1C1=CC[C@@H]3[C@@]4(C)C(C=O)=C[C@@](C)(COC(=O)c5ccco5)C4=CC[C@@]3(C)[C@]1(C)CC2
inactive: [2] 11% | [3] 17.1% | [7] 14.3% | [8] 22.2% | [12] 19.6% | [14] 18.6% | [15] 27.8% | [16] 26.5% | [19] 23.7%
active: [1] -42.1% | [4] -55.3% | [5] 6.65% | [6] -33.9% | [9] 4.27% | [10] -8.74% | [11] 4.82% | [13] 8.46% | [17] -92.6% | [18] 3.14%

O=C1/C(=C/c2ccc(F)cc2)C=C(c2ccccc2)N1CCc1ccccc1
inactive: [1] 55.5% | [2] 56.9% | [3] 58.3% | [4] 51% | [5] 62.4% | [6] 38.6% | [7] 76% | [8] 81.3% | [9] 95% | [10] 46.5% | [11] 89.3% | [12] 45.6% | [13] 78.7% | [14] 39.3% | [15] 29.1% | [16] 62.3% | [17] 53.1% | [18] 42.1% | [19] 58.2%

COC(=O)[C@]12CC[C@@H](C)[C@H](C)[C@@H]1C1=CC[C@@H]3[C@@]4(C)C(C=O)=C[C@@](C)(COC(C)=O)[C@@H]4C(=O)C[C@@]3(C)[C@]1(C)CC2
inactive: [1] 43% | [2] 36.1% | [3] 43.6% | [4] 34.1% | [5] 36.8% | [6] 23.5% | [7] 44.6% | [8] 60.5% | [9] 43.9% | [10] 48.3% | [11] 26% | [12] 41.5% | [13] 68.8% | [14] 38.1% | [15] 42.3% | [16] 46.3% | [17] 39.1% | [18] 65.1% | [19] 34%

O=C(Nc1ccccc1)Nc1cccc(Oc2nnc(Cl)c3ccccc23)c1
active: [1] 9.53% | [14] 0.217% | [15] -0.5% | [18] 1.19%
inactive: [2] 30% | [3] 53.7% | [4] 34.9% | [5] 25.3% | [6] 33.9% | [7] 84.4% | [8] 49.2% | [9] 47.6% | [10] 18% | [11] 35.1% | [12] 15.5% | [13] 86.3% | [16] 37.2% | [17] 25.4% | [19] 16.9%

CCCCCCCCCCCCCCCCCCOc1ccccc1CC(=O)OCCC[N+](C)(C)C
inactive: [1] 87.7% | [2] 79% | [3] 36% | [4] 90.1% | [5] 50.1% | [6] 67.5% | [7] 43.6% | [8] 98.5% | [9] 25.7% | [10] 56.6% | [11] 38.1% | [12] 43.8% | [13] 46.9% | [14] 35% | [15] 94.2% | [17] 64.3% | [18] 67.2% | [19] 100%
active: [16] -15.2%

COc1ccc(-c2nc3c(c(=O)n2C(C)=O)C(c2ccc(Cl)cc2)c2sc4c(Cl)cccc4c2O3)cc1 (centres undefined)
inactive: [2] 24.6% | [14] 24.4% | [16] 12.5%
active: [1] -11.5% | [3] -35.1% | [4] 6.4% | [5] -35.6% | [6] 8.98% | [7] -6.4% | [8] -2.79% | [9] -3.94% | [10] -11.7% | [11] 2.22% | [12] -23% | [13] -13.8% | [15] -22.6% | [17] -71.4% | [18] -15.6% | [19] -4.4%

CCCCn1c(=O)c2c(nc(NCCc3ccc(O)c(O)c3)n2CCC)n(CCCC)c1=O
inactive: [1] 72.7% | [2] 79.5% | [3] 86.6% | [4] 56.7% | [5] 85.8% | [6] 81% | [7] 100% | [8] 86.9% | [9] 36.6% | [10] 35.9% | [11] 74.8% | [12] 75.5% | [13] 97.9% | [14] 45.5% | [15] 96.3% | [16] 82.5% | [17] 65.2% | [18] 66.5% | [19] 77.2%

Clc1cc(Cl)cc(Nc2ccc3cc(OCCCN4CCOCC4)ccc3n2)c1
inactive: [1] 63.9% | [2] 69.3% | [3] 60.1% | [4] 26.5% | [5] 47% | [6] 42% | [7] 75.3% | [8] 51% | [9] 12.9% | [12] 44.4% | [13] 65.7% | [14] 46.8% | [15] 67.4% | [16] 58% | [17] 60% | [18] 25% | [19] 51%
active: [10] 1.31% | [11] -2.42%

CCN(CC)CCCCCCNc1cc(OC)c(Cl)c2cccnc12
inactive: [1] 92.4% | [2] 85.6% | [3] 67.7% | [4] 51.8% | [5] 85.3% | [6] 82.5% | [7] 84.6% | [8] 45.3% | [9] 84.7% | [10] 42.2% | [11] 75.3% | [12] 84.9% | [13] 83% | [14] 73.6% | [15] 92.5% | [16] 86.6% | [17] 66.9% | [18] 58.8% | [19] 79.3%
